Unmarked numbers belong to inactive results.
System: gramicidin D channels in DC22:1PC lipid vesicles (bilayer-modifying potency)
Experiment: initial Tl+ fluorescence quench rate relative to no-drug control (NormRate, gramicidin monomer-dimer shift) (ratio (fold of control)); higher = stronger bilayer-modifying effect (equilibrium shifted toward conducting dimers), active = 1.5 or more
Conditions: 10 µM; lipid concentration 50 µM; temperature: 25 °C
Protocol: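 Stopped-flow fluorescence quench assay: ANTS-loaded DC22:1PC large unilamellar vesicles doped with gramicidin D (1:2000), 50 µM lipid, equilibrated 10 min with 10 µM drug (0.1% DMSO), mixed with Tl+ quench buffer at 25°C. Initial quench rate (Tl+ influx) was fitted with a modified stretched exponential and normalised to the no-drug control rate (NormRate); duplicates from two independent LUV preparations (triplicates for 7 drugs).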

| Compound | initial Tl+ fluorescence quench rate |
| --- | --- |
| COc1cc(C(F)(F)F)nc2ccc(C)c(N)c12 | 1.03 |
| Clc1ccc(CN2CCN(C3=NCCN3)CC2)cc1Cl | 1.2 |
| CCc1ccc(S(=O)(=O)Nc2cc(CN3CCN(CCC(C)C)CC3)ccc2C)cc1 | 1.29 |
| Nc1ncnc2c1ncn2[C@@H]1O[C@H](COS(=O)(=O)NC(=O)c2ccccc2O)[C@@H](O)[C@H]1O | 1.02 |
| NC(=O)c1cc(-c2ccsc2)ccc1OCCOc1ccccc1 | 1.14 |
| C[C@@H](Oc1cccc(Cl)c1)C(=O)Nc1ccc2oc(-c3ccncc3)nc2c1 | 1.72 (active) |
| C[C@H](c1ccc2c(c1)CCCC2)N(C)c1ncc2c(N)nc(N)nc2n1 | 2.15 (active) |
| Nc1cccnc1Nc1ccc(Cl)cc1 | 1.05 |
| CCOC(=O)c1c(NC(=O)c2c(F)c(F)c(F)c(F)c2F)sc(C(N)=O)c1C | 1.41 |
| O=C([C@@H](c1ccc(Cl)cc1)c1cccnc1)N1CCN(c2ccc(C(F)(F)F)cc2)CC1 | 10.5 (active) |
| CC(C)(C)C(=O)N(CCCCCCN1C[C@H](O)[C@@H](O)[C@H](O)[C@H]1CO)C1CCCCCC1 | 1.15 |
| O=C(Nc1cnc2ccccc2c1)c1cccc(-n2cnnn2)c1 | 1.26 |
| Cc1cc(C)nc(-n2nc(C)cc2Nc2ccccc2)n1 | 1.32 |
| C[C@H]1COC2(CCN(c3nc(=O)c4cc(C(F)(F)F)cc([N+](=O)[O-])c4s3)CC2)O1 | 1.08 |
| FC(F)(F)c1cccc(-c2nc3c(NCc4ccncc4)nccc3[nH]2)c1 | 1.76 (active) |
| CC(C)(C)n1nc(-c2ccccc2)c2c(N)ncnc21 | 1.03 |
| OCc1ccc(-c2cncc(Nc3cccc(Cl)c3)c2)cc1 | 2.64 (active) |
| COc1cc(CN2CCC3(C=Cc4ccccc43)CC2)cc2c1OCO2 | 2.43 (active) |
| COc1cccc(OC)c1C(=O)Nc1ccc(Cl)c(-c2nc3ccccc3s2)c1 | 3.12 (active) |

| Compound | initial Tl+ fluorescence quench rate |
| --- | --- |
| FC(F)(F)c1cc(NCCc2ccccc2)nc(-c2ccccn2)n1 | 1.31 |
| O=C(c1cc2ccccc2o1)N1CCN(Cc2ccc3c(c2)OCO3)CC1 | 1.08 |
| Cc1nc2ccccn2c1C(=O)NCc1ccc(Cl)cc1 | 1.17 |
| CS(=O)(=O)Cc1nc2ccccc2oc1=O | 1.08 |
| Clc1cccc([C@@H](c2ccc(CN3CCNCC3)cc2)n2ccnc2)c1 | 1.17 |
| O=C(Nc1ccc(N2CCNCC2)cc1)c1ccn2ncc(-c3cccc(Cl)c3)c2n1 | 2.57 (active) |
| O=C(NC1CC1)c1ccc(CSCc2ccccc2Cl)o1 | 1.35 |
| Nc1ncc(Br)cc1-c1nc2cc(Cl)cnc2[nH]1 | 1.06 |
| O=C(NCCc1c[nH]c2ccccc12)c1cc2ccccc2oc1=O | 1.95 (active) |
| Cc1cc(NC(=O)c2ccc(S(=O)(=O)N(Cc3ccccc3)C(C)C)cc2)no1 | 1.14 |
| Cc1cc(NCC(C)C)c2n[nH]c(-c3ccccc3)c2n1 | 1.11 |
| O=C(C1CCN(c2cc(-n3cccc3)ncn2)CC1)N1CCc2ccccc2C1 | 1.45 |
| O=C([C@@H](Cc1c[nH]c2ccccc12)NS(=O)(=O)c1ccc(Cl)cc1)N1CCCCC1 | 4.26 (active) |
| O=C(N[C@H]1CCN(c2ccnc3ccccc23)C1)c1cccc(C(F)(F)F)c1 | 1.27 |
| C[C@@H](C(=O)N1CCCC1)N1CCN(S(=O)(=O)c2ccc(C(C)(C)C)cc2)CC1 | 1.15 |
| C[C@@]1(COc2ccc(N3CCC(Oc4ccc(OC(F)(F)F)cc4)CC3)cc2)Cn2cc([N+](=O)[O-])nc2O1 | 1.1 |
| O=C(C1CCN(c2nnnn2-c2ccccc2)CC1)N1CCc2ccccc2C1 | 1.23 |
| O=C(Nc1cccc(Cl)c1)c1cnc(N2CCN(c3ccncc3)CC2)c(Cl)c1 | 3.74 (active) |
| CC[C@H](NC(=O)c1ccccc1NC(=O)c1ccc(C)cc1)C(=O)OC | 1.32 |

From the supplement of paper PMC9948646
